Laboratory results from ChEMBL document CHEMBL3988442, “University of Dundee, Small-Polar-MMV Screening Library” (2021).
Out of some 38,000 compounds screened, about 1,200 (3.2%) showed an effect of 50% or more. The median lay at about -58%. The list comes from a sample in which strong results are over-represented; it also holds similar structures and randomly drawn compounds.

The compounds below were run on Plasmodium falciparum (assay: Calibr Malaria Delayed Death Assay SOP). Settings: concentration 4.99e-06 (unit not given; other assays of the set use mol/L).
Format: functional, organism-based
Parameters: scale not given: in the data most compounds retested in dose-response had high values

Going from `C=C(C)CN1CCC(NC(=O)Nc2ccc(F)c(C(N)=O)c2)CC1` to `NC(=O)c1cc(NC(=O)NCCc2cc(F)cc(F)c2)ccc1F`, the “Percent Effect” value rises from -90.89% to -73.47%.

Compared with `Cc1cc(Br)ccc1C(=O)NCCN1CCCCCC1`, `Cc1cc(C2CCCN(CC(=O)N3CCCc4ccccc43)C2)n[nH]1` (stereo not drawn) is lower in “Percent Effect” value: 28.4% for the first, -11.77% for the second.

Compared with `COc1ccc(Cn2cc(C(=O)N(C)Cc3ccn[nH]3)nn2)cc1`, `Cc1cnn(CCNCC(=O)NCCOc2ccc(Cl)cc2)c1` is higher in “Percent Effect” value: -12.45% for the first, -0.9504% for the second.

Going from `CCC(C)[C@H](N)c1nnc(SCC(=O)Nc2ccc(C)cc2C)o1.Cl` (stereo partly drawn) to `CC(=O)Nc1cccc2c1ccn2CC(=O)Nc1n[nH]c(CC(C)C)n1`, the “Percent Effect” value falls from -23.34% to -107.2%.

Compared with `COc1ccc(C2CCCCCN2Cc2cn(C)nc2C)cc1` (stereo not drawn), `Cc1nn(C)c(Cl)c1C1CCCN1C(=O)c1cccn1C` (stereo not drawn) is lower in “Percent Effect” value: -0.1987% for the first, -34.06% for the second.

First: CSc1ncnc(NCc2ccccc2F)c1C#N
Second: CN(C)c1ncccc1CNS(=O)(=O)c1cc(F)ccc1F
The “Percent Effect” value of the first is higher: -23.93% for the first, -126.3% for the second.

First: O=C1COc2cc(C(=O)NS(=O)(=O)c3ccc(F)cc3)ccc2N1
Second: Cc1ccc(S(=O)(=O)CCC(=O)N(C)Cc2cnn(C)c2)cc1
The “Percent Effect” value of the first is higher: -21.19% for the first, -22.92% for the second.

First: c1cc(CNCC2CNc3ccnn3C2)cc(Cn2cccn2)c1 (stereo not drawn)
Second: CCC1COCCN1C(=O)NCc1nccn1CCc1ccccc1 (stereo not drawn)
The “Percent Effect” value of the first is higher: -27.88% for the first, -72.5% for the second.

Going from `FC1(F)CCNCC12CCN(c1ncccn1)C2` (stereo not drawn) to `FC1(F)CCNCC12CCN(c1ccccn1)C2` (stereo not drawn), the “Percent Effect” value rises from 17.29% to 56.42%.

Going from `O=C(CO)N1CCC(F)(F)C2(CCN(c3ccccc3)C2)C1.O=C(O)C(F)(F)F` (stereo not drawn) to `O=C(O)C(F)(F)F.O=C(O)C(F)(F)F.O=C(O)CN1CCC(F)(F)C2(CCN(c3ccccc3)C2)C1` (stereo not drawn), the “Percent Effect” value rises from -34.49% to 66.58%.

Compared with `FC1(F)CCNCC12CCN(c1cccnc1)C2.O=C(O)C(F)(F)F.O=C(O)C(F)(F)F` (stereo not drawn), `Cn1ccnc1CN1CCC(F)(F)C2(CCN(c3cccnc3)C2)C1.O=C(O)C(F)(F)F.O=C(O)C(F)(F)F` (stereo not drawn) is lower in “Percent Effect” value: 64.81% for the first, 58.45% for the second.

Going from `O=C(O)C(F)(F)F.O=C(O)C(F)(F)F.O=C(O)CN1CCC(F)(F)C2(CCN(c3ccccn3)C2)C1` (stereo not drawn) to `Cn1ccnc1CN1CCC(F)(F)C2(CCN(c3cnccn3)C2)C1.O=C(O)C(F)(F)F` (stereo not drawn), the “Percent Effect” value rises from -82.81% to -1.841%.

Compared with `Cn1ccnc1CN1CCC2(CC1)CN(Cc1cccnc1)C(=O)CO2.O=C(O)C(F)(F)F.O=C(O)C(F)(F)F`, `Cc1cccc(CN2CC3(CCN(S(=O)(=O)C4CC4)CC3)OCC2=O)n1.O=C(O)C(F)(F)F` is lower in “Percent Effect” value: -38.55% for the first, -75.59% for the second.

Compared with `Fc1cccnc1N1CCC2(CNCCC2(F)F)C1` (stereo not drawn), `N#Cc1ccc(N2CCCC3(CCN(c4cccnc4)CC3)C2)cc1.O=C(O)C(F)(F)F` is lower in “Percent Effect” value: 45.04% for the first, -71.51% for the second.

Compared with `O=C(C1CCCO1)N1CCCC2(CCN(c3cccnc3)CC2)C1.O=C(O)C(F)(F)F` (stereo not drawn), `O=C(c1ccc(-c2ccoc2)nc1)N1CCCN(C2CCCCC2)CC1` is lower in “Percent Effect” value: -72.8% for the first, -100.8% for the second.

Going from `COCC1CN(Cc2ccoc2)Cc2nn(CC3CC3)cc21.O=C(O)C(F)(F)F` (stereo not drawn) to `O=C1CN(C(=O)c2cccc(C(F)(F)F)c2)CC(O)CN1CC1CC1` (stereo not drawn), the “Percent Effect” value rises from -62.03% to -23.92%.

Going from `O=C(C1CC(c2ccccc2)=NO1)N1CCc2ccccc21` (stereo not drawn) to `Cc1cc(C2CCCN(CC(=O)N3CCc4ccccc43)C2)n[nH]1` (stereo not drawn), the “Percent Effect” value falls from -20.98% to -86.51%.

Compared with `O=C(Cc1noc(C(=O)NCC2CC2)n1)Nc1cccc(C(F)(F)F)c1`, `NC(=O)N1CCCC(C(=O)NCc2ccccc2OC(F)(F)F)C1` (stereo not drawn) is lower in “Percent Effect” value: 7.243% for the first, -135.5% for the second.

Going from `Clc1snnc1CN1CCN(c2nccs2)CC1` to `Cc1csc(CNC(=O)N2CCN(Cc3ccco3)CC2)n1`, the “Percent Effect” value falls from -49.26% to -96.64%.

Going from `CNc1cc(C)nc(N2C[C@H](C3CC3)[C@@H](N)C2)n1` to `CNc1cc(C)nc(N2C[C@@H](C(=O)O)[C@H](C3CC3)C2)n1`, the “Percent Effect” value falls from 87.7% to -82.68%.

Going from `CC(C)Oc1cc(N2C[C@H](C3CC3)[C@@H](N)C2)nc(N)n1` to `CCc1cc(N2C[C@H](C3CC3)[C@@H](N)C2)nc(N2CCCC2)n1`, the “Percent Effect” value rises from -219.2% to 69.94%.

First: N[C@H]1CN(Cc2cnc(N3CCCC3)nc2)C[C@@H]1C1CC1
Second: CNc1cc(C)nc(N2C[C@H](NC(=O)C3CCOCC3)[C@@H](C3CC3)C2)n1
The “Percent Effect” value of the first is higher: -9.289% for the first, -47.54% for the second.

Compared with `COCC(=O)N(Cc1ccc2[nH]ccc2c1)C1CC1`, `CN(Cc1ccccc1OC(F)(F)F)C(=O)C1CC1` is lower in “Percent Effect” value: -74.09% for the first, -112.4% for the second.

First: CCCN1CCN(CC(O)c2ccc(OC(F)(F)F)cc2)CC1 (stereo not drawn)
Second: OCCN1CCN(CC(O)c2ccc(OC(F)(F)F)cc2)CC1 (stereo not drawn)
The “Percent Effect” value of the first is higher: 42.81% for the first, -7.34% for the second.

Going from `CC(NCC1CCN(CCO)CC1)c1ccc(OC(F)(F)F)cc1` (stereo not drawn) to `CC(NCC1CCN(CCO)CC1)c1ccc(C(F)(F)F)cc1` (stereo not drawn), the “Percent Effect” value falls from 93.49% to 88.54%.

First: CC(c1ccc(C(F)(F)F)cc1)N1CCN(CCS(C)(=O)=O)CC1 (stereo not drawn)
Second: COCCN1CCN(CC(O)c2ccc(C(F)(F)F)cc2)CC1 (stereo not drawn)
The “Percent Effect” value of the first is lower: -72.63% for the first, 6.899% for the second.

Going from `Cc1nccn1CCCC(=O)N1CCCN(c2cccnn2)CC1` to `O=C(CCc1cscn1)N1CCCC(c2ccn[nH]2)C1` (stereo not drawn), the “Percent Effect” value rises from -112.5% to -83.54%.

Going from `COC(=O)C1CN(Cc2nc(-c3ccccc3)cs2)C[C@@H](C)O1` (stereo partly drawn) to `CCC(CC)NC(=O)c1cccnc1N1CCCC1c1ccccn1` (stereo not drawn), the “Percent Effect” value falls from -63.3% to -135.6%.

Going from `Cc1cc2cccc(NC(=O)N3CCC(N(C)C)C3)c2o1` (stereo not drawn) to `CC(C)C1Nc2ccccc2C(=O)N1CC(=O)Nc1nc2c(s1)CCC2` (stereo not drawn), the “Percent Effect” value rises from -83.5% to 15.72%.

Compared with `O=C1CC(c2ccc3c(c2)OCO3)c2c(n3ccsc3nc2=O)N1` (stereo not drawn), `O=C(CN1CCCC(c2ccn[nH]2)C1)Nc1nc2c(s1)CCC2` (stereo not drawn) is higher in “Percent Effect” value: -91.85% for the first, 89.1% for the second.

Going from `CCCS(=O)(=O)N1CCN(C(C)(C)CO)CC1` to `O=C1CCCN1CCN1CCCC(c2ccn[nH]2)C1` (stereo not drawn), the “Percent Effect” value rises from -101.2% to 13.33%.

Going from `Cc1nnc(NC(=O)CN2CCCC(Cn3cncn3)C2)s1` (stereo not drawn) to `Cc1nnc(NC(=O)CN2CCCC(c3ccn[nH]3)C2)s1` (stereo not drawn), the “Percent Effect” value rises from -101.2% to 85.62%.

Going from `O=C1CCCCCN1CCC(=O)N1CCCC(c2ccn[nH]2)C1` (stereo not drawn) to `O=C(CN1CCCC(c2ccn[nH]2)C1)Nc1nc2c(s1)CCCC2` (stereo not drawn), the “Percent Effect” value rises from -59.24% to 85.91%.

Compared with `Cc1nnc(NC(=O)CN2CCOC(Cn3cccn3)C2)s1` (stereo not drawn), `Cc1cc(C2CCCN(CC(=O)Nc3nc4c(s3)CCC4)C2)n[nH]1` (stereo not drawn) is higher in “Percent Effect” value: -152.2% for the first, 86.8% for the second.
